# According to the supplement of paper PMC6607015:
# Where a name gives a salt, the structure may show the parent alone.
# Columns and labels:
# Settings in all cases: compound concentration in added solution (µM; 5 µl added to 20 µl cells): 10; 18 h
# A431 [1] = assay: LBPA endosome anti-LBPA integrated intensity (sum per cell), Z-score; higher = more LBPA staining
# Procedure, shortened: (§1)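 The data are Z-scores, normalised in AcuityXpress, of integrated LBPA or filipin intensity in each cell, either whole-cell or restricted to LBPA endosomes. HeLa MZ or A431 cells, 3,500 per well in 20 µl, were seeded onto 5 µl of 10 µM compound solution in duplicate 384-well plates and incubated 18 h. Fixed cells were stained and imaged, with intensities extracted by MetaXpress segmentation.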
# HeLa MZ [2] = assay: as above
# Procedure, shortened: as §1
# A431 [3] = assay: whole-cell filipin (free cholesterol) integrated intensity, Z-score; higher = more cholesterol staining
# Procedure, shortened: as §1
# HeLa MZ [4] = assay: as above
# Procedure, shortened: as §1
# A431 [5] = assay: filipin (cholesterol) integrated intensity within LBPA endosomes, Z-score; higher = more cholesterol in LBPA endosomes
# Procedure, shortened: as §1
# HeLa MZ [6] = assay: as above
# Procedure, shortened: as §1
Compound,LBPA endosome anti-LBPA integrated intensity (z-score) (A431 [1]),LBPA endosome anti-LBPA integrated intensity (z-score) (HeLa MZ [2]),whole-cell filipin (z-score) (A431 [3]),whole-cell filipin (z-score) (HeLa MZ [4]),filipin (z-score) (A431 [5]),filipin (z-score) (HeLa MZ [6])
CC(C)C(=O)c1c(C(C)C)nn2ccccc12 [Ibudilast],-0.434,-0.686,0.153,-0.112,-0.402,-0.704
CN1C(=O)CC(c2ccccc2)C1=O (stereo not drawn) [Phensuximide],-0.488,-0.914,-0.489,-0.774,-0.376,-0.653
CN1CCN2c3ccccc3Cc3ccccc3C2C1 (stereo not drawn) [Mianserine hydrochloride],1.6,1.07,1.17,0.96,1.16,1.54
CN(C)CCN(Cc1cccs1)c1ccccn1 [Methapyrilene hydrochloride],-0.506,0.465,-0.777,-0.37,-0.539,-0.0761
CN(C)CCCSC(=N)N [Dimaprit dihydrochloride],-0.577,-1.27,-0.259,-0.607,-0.452,-0.519
c1ccc2c(c1)CCCc1cc(NCCN3CCOCC3)nnc1-2,-0.68,-0.691,-0.665,-0.162,-0.491,-0.0973
CC12CC3CC(C)(C1)CC(N)(C3)C2 [Memantine Hydrochloride],-0.449,0.231,0.233,0.438,-0.349,-0.0275
CN(C)CCCN1c2ccccc2CCc2ccccc21 [Imipramine hydrochloride],0.746,0.11,0.885,-0.699,1.08,0.828
COc1cc(-c2ccc(=O)[nH]n2)ccc1OC(F)F [Zardaverine],-0.319,0.0365,0.286,0.356,-0.298,-0.332
CC[N+](C)(C)c1cccc(O)c1 [Edrophonium chloride],-0.613,-1.29,-0.969,-0.842,-0.456,-0.596
CC(C(=O)O)c1ccc(C(=O)c2ccccc2)s1 (stereo not drawn) [Tiaprofenic acid],-0.52,-0.291,-0.49,0.105,-0.443,-0.426
CC1COc2c(N3CCN(C)CC3)c(F)cc3c(=O)c(C(=O)O)cn1c23 (stereo not drawn) [Ofloxacin],-0.519,-0.166,-0.939,0.125,-0.532,-0.106
C[C@]12CC[C@H]3C(=CCc4cc(O)ccc43)[C@@H]1CCC2=O [Equilin],-0.185,0.864,-0.0277,0.614,-0.251,0.186
